# Source: article PMC4336329 (PLoS ONE, 2015)
# The campaign covered roughly 310,000 compounds. About 14,000 (4.5%) showed an effect of 50% or more. Effects have a minus sign here. This excerpt belongs to a sample that is enriched for strong results.
# Target: human ether-à-go-go-related gene (hERG) potassium channel (human, UniProt Q12809)
# Test: primary screen, population patch clamp on CHO cells stably expressing hERG; higher = less effect of the substance
# 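Note: peak tail current of the secondary pulse compared with the same well before compound.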
# human ether-à-go-go-related gene (hERG) potassium channel, sequence (Q12809 whole entry, looked up): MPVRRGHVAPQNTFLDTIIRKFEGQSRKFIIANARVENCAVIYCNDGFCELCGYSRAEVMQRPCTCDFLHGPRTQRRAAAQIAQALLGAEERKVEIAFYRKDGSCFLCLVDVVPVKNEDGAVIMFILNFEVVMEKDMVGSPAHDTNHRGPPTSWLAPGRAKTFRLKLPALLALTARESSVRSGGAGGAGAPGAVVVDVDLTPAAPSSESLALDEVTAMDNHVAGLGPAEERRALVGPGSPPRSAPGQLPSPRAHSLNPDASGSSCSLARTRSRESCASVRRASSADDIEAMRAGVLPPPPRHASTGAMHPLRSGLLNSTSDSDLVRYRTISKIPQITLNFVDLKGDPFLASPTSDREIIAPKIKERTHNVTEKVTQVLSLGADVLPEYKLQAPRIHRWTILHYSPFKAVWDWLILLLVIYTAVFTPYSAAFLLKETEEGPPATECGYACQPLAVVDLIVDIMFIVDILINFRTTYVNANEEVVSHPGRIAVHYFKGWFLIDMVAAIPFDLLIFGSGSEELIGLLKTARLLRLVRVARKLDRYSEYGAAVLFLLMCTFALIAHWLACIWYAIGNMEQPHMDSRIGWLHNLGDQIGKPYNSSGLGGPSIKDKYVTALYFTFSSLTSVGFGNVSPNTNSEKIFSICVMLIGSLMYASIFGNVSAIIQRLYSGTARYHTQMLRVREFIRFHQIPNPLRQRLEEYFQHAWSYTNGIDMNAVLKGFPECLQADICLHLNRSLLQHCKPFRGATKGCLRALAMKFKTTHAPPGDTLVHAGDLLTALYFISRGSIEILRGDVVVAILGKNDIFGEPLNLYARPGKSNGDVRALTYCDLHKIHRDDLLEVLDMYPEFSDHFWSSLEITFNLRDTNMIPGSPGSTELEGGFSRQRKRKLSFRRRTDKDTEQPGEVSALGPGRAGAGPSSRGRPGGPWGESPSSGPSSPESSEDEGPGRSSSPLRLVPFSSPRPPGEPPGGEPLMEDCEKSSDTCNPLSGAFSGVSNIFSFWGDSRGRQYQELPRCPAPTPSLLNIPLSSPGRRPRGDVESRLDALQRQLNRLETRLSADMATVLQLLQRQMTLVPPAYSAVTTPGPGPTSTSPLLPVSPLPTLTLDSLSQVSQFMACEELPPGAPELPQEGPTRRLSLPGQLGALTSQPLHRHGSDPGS
row,Compound,"hERG current change (%, negative = inhibition) at 10uM [%]"
1,O=C(COc1ccccc1)N(Cc1cccs1)C1CCS(=O)(=O)C1 (stereo not shown),-17.4
2,CN1CCN(CC(=O)Nc2ccccc2Sc2ccccc2)CC1.O=C(O)C(=O)O,-65.3
3,CCCc1cc2c(cc1NC(=O)c1ccc(C(C)(C)C)cc1)OCO2,-13.8
4,Cc1ccc(CNCc2ccc3c(c2)OCO3)cc1,-0.503
5,CC1CN(C(=S)Nc2ccc(SC(F)F)cc2)CC(C)O1 (stereo not shown),-27.6
6,CCOc1ccc(NC(=O)CCC(=O)OC)cc1,-1.95
7,O=C(CCCN1C(=O)/C(=C/c2ccccc2)SC1=S)Nc1cccc(O)c1,2.17
8,CC1CCCC(NC(=O)COC(=O)c2ccc3ncsc3c2)C1C (stereo not shown),-3.48
9,Cc1ccc(S(=O)(=O)N[C@H](C(=O)N2CCC(C(=O)N[C@@H](CC(=O)O)C(=O)O)CC2)C(C)C)cc1,24.9
10,Cc1ccc(OCc2ccc(C(=O)N3CCOCC3)cc2)cc1C,-12.7
11,O=C(C[n+]1cc(-c2ccc(Cl)c(Cl)c2)n2c1CCC2)c1cccs1.[Br-],-3.09
12,COc1ccc(/C=C(\NC(=O)c2ccc(OC)c(OC)c2)C(=O)N2CCN(C)CC2)cc1,-19.4
13,Cc1ccc(-c2csc3nc(SCC(=O)N(C)C)n(Cc4ccccc4)c(=O)c23)cc1,-26
14,S=C1NCN(Cc2cccnc2)CN1Cc1ccccc1,22.8
15,CCCCNC(=S)NNC(=O)c1ccc2c(c1)OCO2,5.46
16,O=C(O)CCc1nc2cc(Cl)ccc2n(Cc2ccccc2)c1=O,22.2
17,N#Cc1ccc(-c2ccc(OCC(=O)NCC(=O)Nc3ccc(F)c(F)c3F)cc2)cc1,-7.98
18,COc1ccc(F)cc1C(=O)C1CCCN(Cc2c(C)n(C)n(-c3ccccc3)c2=O)C1 (stereo not shown),-11.5
19,COCc1c(C(=O)N2CCN(Cc3c(F)cccc3Cl)CC2)oc2ccccc12,-12.2
20,O=C(CNC(=S)N(CCCN1CCOCC1)Cc1cccs1)N1CCOCC1,-9.74

row,Compound,"hERG current change (%, negative = inhibition) at 10uM [%]"
1,CCOCCN1CCN(c2c(C)c(C)nc3cc(-c4cc(OC)cc(OC)c4)nn23)CC1,-73.3
2,CCOC(=O)CSc1nnc(-c2ccco2)n1-c1ccc(C)cc1,-61.9
3,CN1CCN(S(=O)(=O)c2cccc(C(=O)Nc3cccc(S(N)(=O)=O)c3)c2)CC1,12.8
4,Cc1cc(NCCCN2CCOCC2)n2ncc(-c3ccccc3)c2n1,-21
5,Cc1ccc(CNC(=O)c2cc3c(=O)n4ccccc4nc3n(CC3CCCO3)c2=N)cc1 (stereo not shown),-81.3
6,Cc1ccc(-n2nnnc2SCC(=O)Nc2ccc(N3CCN(C)CC3)cc2)c(C)c1,-21
7,COC1c2ccccc2C(=O)N1Cc1ccc(F)cc1 (stereo not shown),5.48
8,O=C(c1cccc(-c2ccc(O)cc2)c1)N1CCN(c2ccc(F)cc2)CC1,23.3
9,CCOC(=O)CSc1nnc(-c2ccoc2C)n1-c1ccc(OCC)cc1,-66.5
10,Cc1ccc(NC(=O)CN2CCC(C(=O)c3ccc(F)cc3)CC2)cc1,-72.5
11,O=C(c1cc(C2CC2)on1)N1CCCC(N2CCN(c3cccc(C(F)(F)F)c3)CC2)C1 (stereo not shown),-48.7
12,Cc1cc(C(=O)O[C@H]2[C@H](Cc3ccccc3)NS(=O)(=O)[C@H]3C[C@@H]4C=C[C@]23O4)ccc1[N+](=O)[O-],-1.67
13,CCCN(c1ccccc1F)S(=O)(=O)c1cc(-c2cc(C)no2)ccc1OC,6.91
14,Cc1cccc(NC(=S)N2CCC(N(C)CC3CCCO3)CC2)c1 (stereo not shown),-32.3
15,CCC(=O)n1nc(-c2ccc(Cl)cc2)nc1N,3.71
16,O=C(c1cccs1)N1CCN(c2cccc(Cl)c2)CC1,-16.5
17,COCCN=c1scc(C)n1/N=C/C1CC2C=CC1C2 (stereo not shown),-55
18,O=C(c1ccco1)N1CCN(C(=O)C2CC(=O)N(c3ccccc3)C2)CC1 (stereo not shown),-41.3
19,CCOC(=O)C1CCN(c2ncnc3c2cnn3-c2ccc(OC)cc2)CC1,-16.2
20,Cc1ccc(NC(=O)CS(=O)(=O)c2c[nH]c3ccccc23)c(C)c1,11.9
